{"source": "PubChem BioAssay AID463173", "about": "(ICCB-Longwood Screening Facility, Harvard Medical School, 2010)", "note": "Out of some 52,000 compounds screened, about 4,300 (8.3%) were called active. This excerpt belongs to a sample that is enriched for actives. Unmarked numbers belong to inactive results. Cut-off read from the data, not from the text of the source: active = survival mostly below about 52% (no sharp cut-off); inactive = mostly above about 56%.", "data": [{"tested_on": "DeltatarO mutant", "experiment": "S. aureus survival, RN4220 and DeltatarO strains – OD600, teichoic acid synthesis inhibitors, primary screen (AID 463173)", "conditions": "S. aureus RN4220 wild type/DeltatarO growth, OD600, 18 h, stronger effect = lower value, screened at 18.75 µg/mL (by protocol)", "values": [{"smiles": "Clc1cccc(-n2ncc3c(N4CCC(Cc5ccccc5)CC4)ncnc32)c1", "survival": "83%"}, {"smiles": "CCOc1ccc(CCNC(=O)Cn2nnc(-c3ccc(OC)c(OC)c3)n2)cc1OCC", "survival": "65%"}, {"smiles": "COc1ccc(Cl)cc1NC(=O)c1sc2nc3n(c(=O)c2c1C)CCC3", "survival": "76%"}, {"smiles": "COc1ccc(CNC(=O)c2cc(-c3ccc(OC)cc3)nc3n[nH]c(-c4cccc([N+](=O)[O-])c4)c23)cc1", "survival": "68%"}, {"smiles": "Cc1ccc(NC(=O)c2ccccc2Br)c(C(=O)c2ccccc2)c1", "survival": "26% (active)"}, {"smiles": "Cc1ccc(CNC(=O)c2oc3ccc(S(=O)(=O)N4CCC(C)CC4)cc3c2C)cc1", "survival": "57%"}, {"smiles": "CCc1cccc(C)c1NC(=O)CSc1nnc(CC)n2c1cc1occc12", "survival": "67%"}, {"smiles": "CCN1CCN(CCCNC(=O)c2cnn(-c3ccc(C)cc3C)c2C2CCN(C(=O)OC(C)(C)C)CC2)CC1", "survival": "144%"}, {"smiles": "CCSc1nnc2c(n1)OC(c1cc(OC)c(OC)c(OC)c1)Nc1ccccc1-2", "note": "(stereo unspecified)", "survival": "61%"}, {"smiles": "Cc1ccc2oc(-c3cccc(NC(=O)c4cccc5c(Br)cccc45)c3)nc2c1", "survival": "153%"}, {"smiles": "FC(F)(F)c1cccc(-c2nnn3c2nc(NC2CCCCC2)c2ccccc23)c1", "survival": "13% (active)"}, {"smiles": "CCCOc1ccccc1C(=O)N1CCC(c2nc3ccccc3s2)CC1", "survival": "63%"}, {"smiles": "Cc1cccc(CC(=O)N2CC(=O)Nc3ccc(C)cc3C2c2ccc(F)cc2)c1", "note": "(stereo unspecified)", "survival": "50%"}, {"smiles": "CCOc1ccc(NC(=O)c2oc3ccccc3c2NC(=O)Cc2cccs2)cc1", "survival": "82%"}, {"smiles": "Cc1cccc(N(C)C(=O)Cn2cnc3nc4c(cc3c2=O)CCCC4)c1", "survival": "17% (active)"}, {"smiles": "COc1ccc(C(=O)COC(=O)c2cc(-c3cccs3)nc3ccccc23)cc1", "survival": "58%"}, {"smiles": "O=C(CSc1nnc(-c2ccccc2)o1)Nc1ccccc1", "survival": "82%"}, {"smiles": "Cc1cccc(C(=O)N(Cc2ccco2)Cc2ccccc2F)c1", "survival": "102%"}, {"smiles": "O=C(NC1CCCC1)c1ccc2c(c1)N(Cc1ccccc1)C(=O)c1ccccc1S2", "survival": "105%"}, {"smiles": "CCCCNC(=O)CSc1nc2cc3c(cc2c(=O)n1CCCC(=O)NCCc1ccc(OC)c(OC)c1)OCO3", "survival": "109%"}, {"smiles": "O=C(CSc1nc(-c2ccccc2)no1)N1CCCCC1", "survival": "39% (active)"}, {"smiles": "Cc1ccc(C)c(NC(=O)Cn2ncc3c(C)n(Cc4ccc(F)cc4)c(C)c3c2=O)c1", "survival": "71%"}, {"smiles": "Cc1cc(OCCn2c(CCNC(=O)C3CCCCC3)nc3ccccc32)ccc1Cl", "survival": "87%"}, {"smiles": "Cc1nc2c3ccccc3nc(NNC(=O)CCC(=O)N3CCN(c4cccc(Cl)c4)CC3)n2n1", "survival": "107%"}, {"smiles": "CC1CCCN(Cc2nc3c(c(=O)n(C)c(=O)n3C)n2Cc2ccc(Cl)cc2)C1", "note": "(stereo unspecified)", "survival": "90%"}, {"smiles": "CC(=O)N1c2ccccc2C(=O)C1N1CCN(c2ccccc2)CC1", "note": "(stereo unspecified)", "survival": "85%"}, {"smiles": "O=C(c1cc2c(s1)-c1ccccc1OC2)N1CCN(c2ccccc2F)CC1", "survival": "41% (active)"}, {"smiles": "O=C(CNCc1ccccc1F)Nc1ccc(N2CCCC2)cc1", "survival": "102%"}, {"smiles": "Cc1cccc(C(=O)OCc2cc(=O)n3nc(-c4cccs4)sc3n2)c1", "survival": "101%"}, {"smiles": "COC(=O)C1(C)NC(c2ccc(OC)cc2)C2C(=O)N(c3ccccc3)C(=O)C21", "note": "(stereo unspecified)", "survival": "80%"}, {"smiles": "COc1ccc(S(=O)(=O)N(CC(=O)Nc2cccnc2)c2ccc(Cl)cc2)cc1", "survival": "30% (active)"}, {"smiles": "Cc1cccc(NC(=O)CSc2nc3ccccc3nc2N2CCOCC2)c1C", "survival": "51%"}, {"smiles": "Cc1ccc(Nc2nc3ccccc3c3nnc(C)n23)c(C)c1", "survival": "70%"}, {"smiles": "Cc1cccc(NC(=O)NCCOCCn2c(=O)oc3ccccc32)c1C", "survival": "99%"}, {"smiles": "Cc1ccc(-n2c(SCC(=O)O)nc3sc4c(c3c2=O)CCCC4)cc1", "survival": "90%"}, {"smiles": "CCOc1ccc(CCNC(=O)c2cn(C)c3ccc(S(=O)(=O)N4CCCCC4)cc3c2=O)cc1OCC", "survival": "101%"}, {"smiles": "Cc1nn(-c2ccccc2)c2sc(C(=O)Nc3cccc(Br)c3)cc12", "survival": "30% (active)"}, {"smiles": "CCNC(=O)c1c(NC(=O)c2nc(S(=O)(=O)CC)ncc2Cl)sc2c1CCCC2", "survival": "34% (active)"}, {"smiles": "COc1ccc2oc(=O)cc(CN3CCN(Cc4ccccc4)CC3)c2c1", "survival": "83%"}, {"smiles": "Cc1c(-c2nsc(NC(=O)c3cccc(Cl)c3)n2)nnn1-c1ccccc1C(F)(F)F", "survival": "-4% (active)"}, {"smiles": "Oc1c(C(c2cccc(Cl)c2)N2CCOCC2)sc2nc(-c3ccco3)nn12", "note": "(stereo unspecified)", "survival": "84%"}, {"smiles": "Cc1ccc(Cl)cc1NC(=O)Cn1c(=O)n(C(C)C)c(=O)c2oc3ccccc3c21", "survival": "51%"}, {"smiles": "CCCCCOc1ccc(/C=C/C(=O)Nc2sc3c(c2C(=O)OCC)CCC3)cc1OC", "survival": "66%"}, {"smiles": "Cc1ccc(NC(=O)c2cc3c(-c4ccccc4)nn(-c4ccccc4)c3s2)cc1", "survival": "50%"}, {"smiles": "COC(=O)c1c(NC(=O)c2nc(SCc3ccc(C)cc3)ncc2Cl)sc2c1CCCC2", "survival": "46% (active)"}, {"smiles": "CCc1ccc(S(=O)(=O)Nc2ccc3c(c2)n(C)c(=O)c(=O)n3C)cc1", "survival": "79%"}, {"smiles": "CCOc1ccc(C2=NC(c3ccc(OC)cc3)=Nc3ccc(Cl)cc3N2)cc1", "survival": "71%"}, {"smiles": "CCOc1cccc(C2Oc3nc(SC)nnc3-c3ccccc3N2C(C)=O)c1OC", "note": "(stereo unspecified)", "survival": "59%"}, {"smiles": "CCN(CC)C(=O)CSc1nc(-c2ccccc2F)nc2c1Cc1c(CO)cnc(C)c1O2", "survival": "101%"}, {"smiles": "CC1(C)OC(c2ccccc2)CC1=O", "note": "(stereo unspecified)", "survival": "110%"}, {"smiles": "COc1cccc(CNC(=O)c2ccc(Cn3c(SCc4ccccc4)nc4cccnc43)cc2)c1", "survival": "74%"}]}]}
